# Source: PubChem BioAssay (NCI)
# Compounds without any hit were thinned out: in the full panel of roughly 79,000, 15% have a hit. Unmarked numbers belong to inactive results. Activity calls are given as the source filed them. Cut-off read from the data, not from the text of the source: active = growth inhibition above about 70%; inactive = the rest.
# Columns and labels:
# [1] = NCI Yeast Anticancer Drug Screen. Data for the rad52 strain (AID 147);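 note: 0% = growth of vehicle-treated control cultures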; settings: S. cerevisiae rad52 mutant growth inhibition, active compounds read high
# In short: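 Here a repair-compromised yeast strain receives each compound; its growth is then quantified and normalised to vehicle-only controls.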
# [2] = NCI Yeast Anticancer Drug Screen. Data for the wt1 strain (AID 149);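 note: 0% = growth of vehicle-treated wt1 cultures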; settings: S. cerevisiae wt1 strain (SPY 50644) growth inhibition, active compounds read high
# In short: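 Growth inhibition read against vehicle controls after compound exposure of the wt1 yeast strain.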
# [3] = NCI Yeast Anticancer Drug Screen. Data for the rad50EPP+ strain (AID 151);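 note: 0% = growth of vehicle-treated control cultures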; settings: S. cerevisiae rad50 mutant strain, active compounds read high
# In short: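 Read-out is yeast growth inhibition relative to vehicle; cells used were the rad50EPP+ strain.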
# [4] = NCI Yeast Anticancer Drug Screen. Data for the mgt1 strain (AID 153); settings: S. cerevisiae mgt1 mutant growth inhibition, active compounds read high
# In short: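 Measured: inhibition of mgt1 yeast growth by compound, normalized to vehicle-treated cultures.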
# [5] = NCI Yeast Anticancer Drug Screen. Data for the rad50 strain (AID 155);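 note: 0% = growth of vehicle-only cultures of the same strain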; settings: S. cerevisiae rad50 strain growth inhibition, active compounds read high
# In short: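 Readout: growth inhibition relative to vehicle-treated cultures. Compound exposure was carried out in a genetically defined yeast strain deficient in DNA damage repair.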
# [6] = NCI Yeast Anticancer Drug Screen. Data for the mec2-1 strain (AID 157); settings: S. cerevisiae mec2-1 strain, active compounds read high
# In short: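 Using mec2-1 yeast: add compound, measure growth, express inhibition versus vehicle-treated cultures.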
# [7] = NCI Yeast Anticancer Drug Screen. Data for the rad14 strain (AID 159);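 note: 0% = growth of vehicle-treated control cultures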; settings: S. cerevisiae rad14 strain growth inhibition, active compounds read high
# In short: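 Growth inhibition vs vehicle controls; genetically altered yeast strain (DNA damage repair defect) treated with test compounds.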
# [8] = NCI Yeast Anticancer Drug Screen. Data for the sgs1 mgt1 strain (AID 161);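 note: 0% = growth of cultures given vehicle only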; settings: S. cerevisiae sgs1 mgt1 strain, active compounds read high
# In short: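 Yeast cells carrying a defined DNA-repair defect were exposed to test compounds. Growth inhibition was measured relative to vehicle-treated controls.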
# [9] = NCI Yeast Anticancer Drug Screen. Data for the CLN2oe strain (AID 163);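 note: 0% = growth of vehicle-only control cultures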; settings: S. cerevisiae CLN2oe strain, active compounds read high
# In short: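 Whole-cell yeast growth assay. A strain engineered for altered cell-cycle control received compound, and inhibition relative to vehicle-treated cultures was recorded.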
# [10] = NCI Yeast Anticancer Drug Screen. Data for the cln2 rad14 strain (AID 165);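 note: 0% = growth equal to vehicle treated cultures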; settings: S. cerevisiae cln2 rad14 strain, active compounds read high
# In short: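 Yeast strain cln2 rad14, bearing defects in cell cycle control and DNA repair, serves as the test system; values reflect growth inhibition compared with vehicle.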
# [11] = NCI Yeast Anticancer Drug Screen. Data for the bub3 strain (AID 167); settings: S. cerevisiae bub3 mutant strain, active compounds read high
# In short: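 Readout: yeast growth inhibition, expressed relative to vehicle-only wells. The test organism is a mutant strain from a panel with lesions in DNA repair or checkpoint genes.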
# [12] = NCI Yeast Anticancer Drug Screen. Data for the wt2 strain (AID 169);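 note: 0% = growth of vehicle-treated yeast cultures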; settings: S. cerevisiae wt2 strain growth inhibition, active compounds read high
# In short: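 Treated yeast vs. vehicle-treated yeast: growth inhibition determined.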
# [13] = NCI Yeast Anticancer Drug Screen. Data for the mlh1 strain (AID 171);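 note: 0% = growth of vehicle-treated control cultures of the same strain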; settings: S. cerevisiae mlh1 strain growth inhibition, active compounds read high
# In short: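 A yeast strain with a defined genetic lesion serves as the test organism. Cultures receive compound or vehicle, and growth is measured.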
# [14] = NCI Yeast Anticancer Drug Screen. Data for the sgs1 strain (AID 173);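 note: 0% = growth of vehicle-only control cultures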; settings: S. cerevisiae sgs1 mutant, active compounds read high
# In short: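 A genetically defined yeast mutant is incubated with the test compound, and its growth is compared to that of the same strain given vehicle.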
# [15] = NCI Yeast Anticancer Drug Screen. Data for the mlh1 rad18 strain (AID 175); settings: S. cerevisiae mlh1 rad18 strain growth inhibition, active compounds read high
# In short: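 Steps: expose repair-defective yeast to compound; measure growth; express inhibition against vehicle-treated controls.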
# [16] = NCI Yeast Anticancer Drug Screen. Data for the rad18 strain (AID 177); settings: S. cerevisiae rad18 mutant growth inhibition, active compounds read high
# In short: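 Measured value is growth inhibition of a yeast strain bearing a DNA repair alteration, referenced to vehicle-treated cells.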
# [17] = at 5.0 µM (retest, dose inferred, filed as 0.5)
# [18] = at 50.0 µM (retest, dose inferred, filed as 5.0)
smiles,measurement,setting,value
CCCCCCCN(CCCCCCC)CC(=O)c1ccc2cc(Cl)c3ccccc3c2c1,growth inhibition,[1]; at 1.2 µM,3%
same,growth inhibition,[1]; at 3.7 µM,19%
same,growth inhibition,[1]; at 11.0 µM,98% (active)
same,growth inhibition,[1]; at 33.0 µM,96% (active)
same,growth inhibition,[1]; at 100.0 µM,92% (active)
same,growth inhibition,[2]; at 1.2 µM,-7%
same,growth inhibition,[2]; at 3.7 µM,18%
same,growth inhibition,[2]; at 11.0 µM,97% (active)
same,growth inhibition,[2]; at 33.0 µM,97% (active)
same,growth inhibition,[2]; at 100.0 µM,92% (active)
same,growth inhibition,[3]; at 1.2 µM,-5%
same,growth inhibition,[3]; at 3.7 µM,0%
same,growth inhibition,[3]; at 11.0 µM,29%
same,growth inhibition,[3]; at 33.0 µM,58%
same,growth inhibition,[3]; at 100.0 µM,94% (active)
same,growth inhibition,[4]; at 1.2 µM,5%
same,growth inhibition,[4]; at 3.7 µM,19%
same,growth inhibition,[4]; at 11.0 µM,98% (active)
same,growth inhibition,[4]; at 33.0 µM,98% (active)
same,growth inhibition,[4]; at 100.0 µM,95% (active)
same,growth inhibition,[5]; at 1.2 µM,2%
same,growth inhibition,[5]; at 3.7 µM,28%
same,growth inhibition,[5]; [17],39%
same,growth inhibition,[5]; at 11.0 µM,98% (active)
same,growth inhibition,[5]; at 33.0 µM,97% (active)
same,growth inhibition,[5]; [18],93% (active)
same,growth inhibition,[5]; at 50.0 µM,99.3% (active)
same,growth inhibition,[5]; at 100.0 µM,92% (active)
same,growth inhibition,[6]; at 1.2 µM,1%
same,growth inhibition,[6]; at 3.7 µM,0%
same,growth inhibition,[6]; [17],26%
same,growth inhibition,[6]; at 11.0 µM,78% (active)
same,growth inhibition,[6]; at 33.0 µM,98% (active)
same,growth inhibition,[6]; [18],96% (active)
same,growth inhibition,[6]; at 50.0 µM,99.4% (active)
same,growth inhibition,[6]; at 100.0 µM,96% (active)
same,growth inhibition,[7]; at 1.2 µM,36%
same,growth inhibition,[7]; at 3.7 µM,50%
same,growth inhibition,[7]; at 11.0 µM,98% (active)
same,growth inhibition,[7]; at 33.0 µM,97% (active)
same,growth inhibition,[7]; at 100.0 µM,95% (active)
same,growth inhibition,[8]; [17],60%
same,growth inhibition,[8]; [18],96% (active)
same,growth inhibition,[8]; at 50.0 µM,99.2% (active)
same,growth inhibition,[9]; at 1.2 µM,1%
same,growth inhibition,[9]; at 3.7 µM,22%
same,growth inhibition,[9]; at 11.0 µM,98% (active)
same,growth inhibition,[9]; at 33.0 µM,97% (active)
same,growth inhibition,[9]; at 100.0 µM,92% (active)
same,growth inhibition,[10]; [17],14%
same,growth inhibition,[10]; [18],93% (active)
same,growth inhibition,[10]; at 50.0 µM,98.5% (active)
same,growth inhibition,[11]; at 1.2 µM,9%
same,growth inhibition,[11]; at 3.7 µM,24%
same,growth inhibition,[11]; [17],26%
same,growth inhibition,[11]; at 11.0 µM,98% (active)
same,growth inhibition,[11]; at 33.0 µM,97% (active)
same,growth inhibition,[11]; [18],95% (active)
same,growth inhibition,[11]; at 50.0 µM,98.2% (active)
same,growth inhibition,[11]; at 100.0 µM,94% (active)
same,growth inhibition,[12]; at 1.2 µM,32%
same,growth inhibition,[12]; at 3.7 µM,64%
same,growth inhibition,[12]; at 11.0 µM,98% (active)
same,growth inhibition,[12]; at 33.0 µM,97% (active)
same,growth inhibition,[12]; at 100.0 µM,95% (active)
same,growth inhibition,[13]; at 1.2 µM,-9%
same,growth inhibition,[13]; at 3.7 µM,40%
same,growth inhibition,[13]; at 11.0 µM,98% (active)
same,growth inhibition,[13]; at 33.0 µM,97% (active)
same,growth inhibition,[13]; at 100.0 µM,93% (active)
same,growth inhibition,[14]; at 1.2 µM,5%
same,growth inhibition,[14]; at 3.7 µM,26%
same,growth inhibition,[14]; at 11.0 µM,98% (active)
same,growth inhibition,[14]; at 33.0 µM,97% (active)
same,growth inhibition,[14]; at 100.0 µM,93% (active)
same,growth inhibition,[15]; [17],25%
same,growth inhibition,[15]; [18],94% (active)
same,growth inhibition,[15]; at 50.0 µM,99.5% (active)
same,growth inhibition,[16]; at 1.2 µM,-9%
same,growth inhibition,[16]; at 3.7 µM,19%
same,growth inhibition,[16]; at 11.0 µM,98% (active)
same,growth inhibition,[16]; at 33.0 µM,97% (active)
same,growth inhibition,[16]; at 100.0 µM,93% (active)
